Reference: paper PMC5540273 (PLoS ONE, 2017)

Columns and labels:
Settings in all cases: concentration: 1 μM, replicates: in singlicate; n = 1
JNK2 = system: T1, JNK2
T1 construct: gene MAPK9

JNK3 = system: T2, JNK3
T2 construct: gene MAPK10

KIT-autoinhibited = system: KIT-autoinhibited
KIT = system: KIT
LATS1 = system: LATS1
LATS2 = system: LATS2
LCK = system: LCK
LIMK1 = system: LIMK1
LIMK2 = system: LIMK2
LKB1 = system: T3, LKB1
T3 construct: gene STK11

LOK = system: T4, LOK
T4 construct: gene STK10

LRRK2 = system: LRRK2
LTK = system: LTK
LYN = system: LYN
LZK = system: T5, LZK
T5 construct: gene MAP3K13

MAK = system: MAK
MAP3K15 = system: MAP3K15
MAP3K1 = system: MAP3K1
MAP3K2 = system: MAP3K2
MAP3K3 = system: MAP3K3
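Note: KINOMEscan kinase panel screen.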

| Structure (SMILES) | %Inh (JNK2) [%] | %Inh (JNK3) [%] | %Inh (KIT-autoinhibited) [%] | %Inh (KIT) [%] | %Inh (LATS1) [%] | %Inh (LATS2) [%] | %Inh (LCK) [%] | %Inh (LIMK1) [%] | %Inh (LIMK2) [%] | %Inh (LKB1) [%] | %Inh (LOK) [%] | %Inh (LRRK2) [%] | %Inh (LTK) [%] | %Inh (LYN) [%] | %Inh (LZK) [%] | %Inh (MAK) [%] | %Inh (MAP3K15) [%] | %Inh (MAP3K1) [%] | %Inh (MAP3K2) [%] | %Inh (MAP3K3) [%] |
| --- | --- | --- | --- | --- | --- | --- | --- | --- | --- | --- | --- | --- | --- | --- | --- | --- | --- | --- | --- | --- |
| Cl.NS(=O)(=O)c1cccc(Nc2cc(-c3ccc(F)cc3)n[nH]2)c1 [GW824645] | 1 | 0 | 35 | 90 | 0 | 0 | 0 | 0 | 0 | 25 | 0 | 0 | 0 | 0 | 0 | 0 | 1 | 0 | 22 | 0 |
| CCn1c(-c2ccoc2)nc2cnccc21 [SB-733887] | 0 | 0 | 61 | 5 | 19 | 60 | 35 | 10 | 6 | 0 | 0 | 0 | 1 | 4 | 0 | 18 | 0 | 14 | 3 | 0 |
| CCC(=O)c1c(-c2ccccc2)c2cc(Cl)ccc2c(=O)n1Cc1ccc(C(=O)O)cc1 | 93.4 | 94.6 | 0 | 39 | 2 | 0 | 0 | 2 | 0 | 1 | 0 | 0 | 0 | 0 | 0 | 4 | 0 | 0 | 0 | 0 |
| Fc1cccc(CSc2nnc(-c3ccc4c(c3)CCO4)o2)c1 | 4 | 4 | 6 | 5 | 20 | 31 | 0 | 0 | 0 | 16 | 9 | 10 | 16 | 19 | 0 | 5 | 15 | 26 | 2 | 2 |
| Cc1nnc(-c2ccc(C)c(-c3ccc(C(=O)O)cc3)c2)o1 [GW608005] | 0 | 0 | 0 | 0 | 0 | 0 | 0 | 4 | 0 | 5 | 100 | 46 | 0 | 0 | 0 | 19 | 14 | 0 | 0 | 0 |
| COc1ccc(-n2cnc3c(N)ncnc32)cc1 [SKF-97236] | 0 | 0 | 2 | 94.2 | 25 | 34 | 31 | 2 | 0 | 0 | 0 | 17 | 20 | 0 | 0 | 0 | 13 | 9 | 8 | 8 |
| COc1cc(Nc2nccc(N3CCC(NC(=O)C(C)c4ccc(Cl)cc4)C3)n2)cc(OC)c1OC (stereo not shown) [GSK1379757] | 6 | 0 | 0 | 2 | 0 | 1 | 8 | 1 | 22 | 7 | 0 | 0 | 28 | 0 | 0 | 17 | 0 | 1 | 0 | 0 |
| CCCNC(=O)Nc1ccc(Oc2ncnc3ccn(C)c23)cc1 | 3 | 0 | 3 | 89 | 44 | 11 | 0 | 0 | 0 | 9 | 47 | 0 | 4 | 30 | 22 | 0 | 0 | 31 | 15 | 0 |
| COc1cc2nccc(Nc3ccc(OCc4ccc(NC(C)=O)cc4)cc3)c2cc1OC.Cl [GW440135] | 0 | 0 | 12 | 100 | 0 | 0 | 22 | 0 | 0 | 0 | 0 | 0 | 0 | 23 | 24 | 0 | 0 | 0 | 18 | 0 |
| CCC(=O)c1c(-c2ccccc2)c2cc(Cl)ccc2c(=O)n1Cc1cc(S(C)(=O)=O)n(CCC(C)(C)O)n1 | 99.9 | 99.9 | 0 | 11 | 31 | 17 | 13 | 0 | 16 | 3 | 16 | 6 | 6 | 18 | 13 | 2 | 43 | 3 | 21 | 37 |
| COc1cc2ncn(-c3cc(OCc4ccncc4)c(C(N)=O)s3)c2cc1OC [GSK336313] | 12 | 1 | 0 | 18 | 0 | 8 | 30 | 2 | 18 | 0 | 0 | 0 | 2 | 0 | 0 | 23 | 11 | 25 | 0 | 0 |
